We go through four compounds from ChEMBL document CHEMBL4513141, “CO-ADD screening of NIH (USA) - Clinical Collection” (2021).

Entries with a potency or affinity are not part of this list.

For this test, the system named is Escherichia coli. Conditions: Concentration 20 uM; ASSAY_TEST Inhibition of Bacterial Growth; detection method Absorption (OD600); MEDIA CAMHB; plate type 384well; NBS; CORNING #3640; time 18 hr.
`O=C(O)COCCN1CCN([C@H](c2ccccc2)c2ccc(Cl)cc2)CC1` [LEVOCETIRIZINE]: the Inhibition (usually the change of the read-out against control, counted positive when it falls) worked out at 5.57%. To `Nc1ccc(S(=O)(=O)c2ccc(N)cc2)cc1` [DAPSONE] belongs 0.96%. `C[C@@H](O)[C@H]1C(=O)N2C(C(=O)O)=C(S[C@@H]3CN[C@H](C(=O)N(C)C)C3)[C@H](C)[C@H]12` [MEROPENEM] yielded an Inhibition of 7.87%.

In turn, `OCCN(CCO)c1nc(N2CCCCC2)c2nc(N(CCO)CCO)nc(N3CCCCC3)c2n1` [DIPYRIDAMOLE] came in with an Inhibition of 7.34%.
